Data as given in PubChem BioAssay (NCI).
This is part of a sample that, as a whole, favours compounds with a hit. Of some 83,000 tested, about 20% had one in any assay.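 Compound tested at a single concentration for 48 hours in 96-well plates; a percent growth value below 10 was scored as active.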 Unmarked numbers belong to inactive results. The source made the active and inactive calls.

These compounds were tested on HL-60(TB) leukemia (assay: NCI-60 one-dose screen, 48 h (100 = growth as untreated, 0 = no growth, -100 = all killed)). Conditions: 10 µM unless noted.

Structure (SMILES) | growth
COc1c(C)cnc(CSc2nc(-c3ccc(C)cc3)cn2-c2ccc(Cl)cc2)c1C | 95.8%
CC(=O)Nc1cc(C)ccc1C | 100%
COc1cc(C2=NN(C=O)C(c3cccc(Nc4ccnc5cc(Cl)ccc45)c3)C2)cc(OC)c1OC (stereo unspecified) | 75.4%
NC(=O)Nc1ccc(-n2cnc3cc(-c4ccc(O)cc4)ccc32)cc1 | 95.4%
COc1ccc(Cn2cc3c(c2-c2ccccc2)CCc2cnoc2-3)cc1N | -19.8% (active)
Nc1ncnc2c1c(-c1ccc(Oc3ccccc3)cc1)nn2C[C@@H]1SSC[C@@H]1O | -0.213% (active)
CN(C(=S)S(=O)(=O)C12CC3CC(CC(C3)C1)C2)c1ccccc1 | 11.5%
CCOC(=O)c1[nH]c(-c2ccc(Cl)cc2)cc1-c1cccnc1 | -20.7% (active)
CCN=c1cc2sc3cc(NCC)c(C)cc3nc-2cc1C | 2.7% (active)
NC(=N\N=C/c1ccc(O)cc1)/C(N)=N\N=C/c1ccc(O)cc1 | 25.9%
COc1ccc(/C(C)=C(\c2ccc(Cl)cc2)c2ccc(OCCCN(C)C)cc2)cc1 | 67.1%
C=C1C(=O)O[C@H]2[C@H]1CC/C(COC(=O)/C=C\C(=O)NCc1ccc(Cn3c(=O)sn(CCCCl)c3=O)cc1)=C\CC[C@@]1(C)O[C@@H]21 | 10.8%
COc1cccc(NC(=O)c2sc3nc(C)c(C(C)=O)cc3c2N)c1 | 6.61% (active)
Cc1cc(C)c(O)c(CNCCCCCCNCc2cc(C)cc(C)c2O)c1 | -43% (active)
CCOC(=O)c1c(C(=O)OCC)c2cc(-c3ccn4c(C(=O)c5ccccc5)c(C(=O)OCC)c(C(=O)OCC)c4c3)ccn2c1C(=O)c1ccccc1 | 86.3%
CC(C)/C=C/CC[C@](C)(O)[C@H]1CC[C@]2(C)[C@@H]1CC[C@@H]1[C@@]3(C)C/C(=C/c4cccc(C(F)(F)F)c4)C(=O)C(C)(C)[C@@H]3CC[C@]12C | 92.9%
CC1CN=C(c2cccc(-c3ccc(-c4ccccc4)o3)c2)N1 (stereo unspecified) | -46.1% (active)
COc1cc(OC)c2sc(-c3ccc(-n4cncc4-c4cc(OC)c(OC)c(OC)c4)cc3)nc2c1 | 30.3%
CC1(C)N=C(N)N=C(N)N1c1cccc(Br)c1 | 33.9%
COc1cccc(/C=C/C(=O)c2cc3c(N)c(C(=O)Nc4ccccc4C)sc3nc2C)c1 | 26.3%
O=[N+]([O-])c1ccc([I+]c2ccccc2)cc1 | 21.5%
S=c1nc2[nH]c3ccccc3c2n[nH]1 | 148%
CCOc1ccc(/C=C/C(=O)c2cccc(OCCCOc3cccc(C(=O)/C=C/c4ccc(OCC)cc4)c3)c2)cc1 | 56%
O=C(/C=C\c1cccc([N+](=O)[O-])c1)/C=C/c1cccc([N+](=O)[O-])c1 | 123%
CC(=O)NCCSC(=O)C(=O)SCCNC(C)=O | 83.6%
CN1CCN(c2ccc3nc4c(nc3c2C(F)(F)F)C(=O)c2ncccc2C4=O)CC1 | -50.4% (active)
